PubChem BioAssay (EPA / NIEHS)
Inconclusive results are not listed. Activity calls are given as the source filed them. How the source made its calls, unless noted: active means hit-call score of the fitted dose curve at least 0.9, where 1 is the maximum; inconclusive means response in the unintended direction; inactive means score below 0.9.

How the values were obtained:
[1] = TOX21_p53_BLA_p2_viability: Viability Assessment in the Tox21 HCT-116 p53 Agonism Beta-lactamase Assay, Phase 2 (AID 2283591);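 further: actives lower the ATP signal meaning cytotoxicity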
Procedure, shortened: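 HCT116 p53-bla cells, 4000/well, dosed after 5 h plating (217-fold dilution of DMSO stocks) and incubated 16 h at 37C. Viability taken as cellular ATP by CellTiter-Glo luminescence after 30 min RT; signal loss marks cytotoxicity.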

[2] = target: Cellular tumor antigen p53 (Homo sapiens) (UniProt P04637); experiment: TOX21_p53_BLA_p2_ratio: Tox21 HCT-116 p53 Agonism Beta-lactamase Assay, Ratio, Phase 2 (AID 2283592)
Procedure, shortened: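 Read-out is the blue/green (460/530 nm, 405 nm excitation) ratio after 2 h CCF4-AM loading, fitted as gain versus DMSO. Compounds, pinned at 217-fold dilution from DMSO stocks, stayed 16 h on HCT-116 beta-lactamase reporter cells seeded 5 h earlier.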

[3] = TOX21_p53_BLA_p4_viability: Viability Assessment in the Tox21 HCT-116 p53 Agonism Beta-lactamase Assay, Phase 4 (AID 2283597);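 further: hits lower the luminescence signal meaning cytotoxicity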
Procedure, shortened: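 Cytotoxicity as reduced cellular ATP (CellTiter-Glo luminescence, 30 min room temperature), measured in the same wells following the CCF4 FRET p53 reading. Human HCT-116 cells received compounds in DMSO (217-fold dilution) for 16 h.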

[4] = target: Cellular tumor antigen p53 (Homo sapiens) (UniProt P04637); experiment: TOX21_p53_BLA_p4_ratio: Tox21 HCT-116 p53 Agonism Beta-lactamase Assay, Ratio, Phase 4 (AID 2283601)
Procedure, shortened: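 HCT-116 p53 beta-lactamase reporter cells (4000/well) preincubated 5 h, then compound (217-fold dilution of DMSO stock) for 16 h at 37C. CCF4-AM substrate added 2 h at room temperature; 460/530 nm emission ratio fitted upward versus DMSO.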

[5] = target: Cellular tumor antigen p53 (Homo sapiens) (UniProt P04637); experiment: TOX21_p53_BLA_p5_ratio: Tox21 HCT-116 p53 Agonism Beta-lactamase Assay, Ratio, Phase 5 (AID 2283599)
Procedure, shortened: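 HCT-116 p53-bla cells (4000/well) plated 5 h, dosed with compound (217-fold DMSO dilution) for 16 h at 37 C; CCF4-AM substrate 2 h at room temperature. Activity is the 460/530 nm emission ratio (405 nm excitation), fitted in gain-of-signal direction versus DMSO.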

[6] = TOX21_p53_BLA_p5_viability: Viability Assessment in the Tox21 HCT-116 p53 Agonism Beta-lactamase Assay, Phase 5 (AID 2283600)
Procedure, shortened: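 Viability came from CellTiter-Glo ATP luminescence, read after 30 min at room temperature. Before this, HCT-116 p53-bla cells (4000/well) had 16 hours of compound exposure at 37C, with DMSO stocks diluted 217-fold on transfer.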

[7] = target: PGR (gene 5241) (UniProt P06401); experiment: TOX21_PR_BLA_Followup_Agonist_ratio: Tox21 HEK293 Progesterone Receptor (PR) Agonism Beta-lactamase Follow-Up Assay, Ratio (AID 2283933)
Procedure, shortened: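 Beta-lactamase reporter readout: ratio of cleaved (ch2) to uncleaved (ch1) substrate after 2 h room-temperature loading, following 16 h compound exposure at 37C. Cells were PR-UAS-bla HEK293T in 2% charcoal-stripped FBS medium. Viability was multiplexed by CellTiter-Glo.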

[8] = target: PGR (gene 5241) (UniProt P06401); experiment: TOX21_PR_BLA_Followup_Antagonist_ratio: Tox21 HEK293 Progesterone Receptor (PR) Antagonism Beta-lactamase Follow-Up Assay, Ratio (AID 2283934);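 further: PR-UAS-bla HEK293T cells stimulated with 1 nM R5020 agonist for 16 hr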
Procedure, shortened: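 Readout is the blue/green (ch2/ch1) substrate cleavage ratio after 2 hours at room temperature, following 16 hr co-treatment of PR-bla HEK293T cells with compound and 1nM promegestone. Multiplexed CellTiter-Glo viability flags cytotoxicity; DMSO baseline.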

[9] = TOX21_PR_BLA_Followup_Agonist_viability: Viability Assessment in the Tox21 HEK293 Progesterone Receptor (PR) Agonism Beta-lactamase Follow-Up Assay (AID 2283935);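 further: signal loss means lower viability so actives are cytotoxic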
Procedure, shortened: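 Run multiplexed with the beta-lactamase FRET read, this endpoint measures ATP by CellTiter-Glo luminescence (30 min, room temperature). PR-UAS-bla HEK293T cells received compound 6 hr after plating and were then incubated 16 hr at 37C in 2% stripped serum.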

[10] = TOX21_PR_BLA_Followup_Antagonist_viability: Viability Assessment in the Tox21 HEK293 Progesterone Receptor (PR) Antagonism Beta-lactamase Follow-Up Assay (AID 2283936);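 further: cells exposed to compound with R5020 agonist for 16 h; hits lower the luminescence signal meaning cytotoxicity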
Procedure, shortened: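 PR-UAS-bla HEK293T cells in medium with 2% charcoal-stripped FBS were treated with compounds plus R5020 for 16 hr at 37C. After the beta-lactamase read, CellTiter-Glo was added to the same wells and luminescence read after 30 min at room temperature.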

[11] = target: PGR (gene 5241) (UniProt P06401); experiment: TOX21_PR_LUC_Followup_Agonist: Tox21 HEK293 Progesterone Receptor (PR) Agonism Luciferase Follow-Up Assay (AID 2283937; active means hit-call score of the fitted dose curve at least 0.9, where 1 is the maximum; inactive means score below 0.9)
Procedure, shortened: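 Agonism scored as luciferase induction over DMSO, read by ONE-Glo after 30 min at RT. Compounds were incubated 16 h at 37C on HEK293-PR-A-luc cells (3,000/well, pre-plated 5 h) previously grown 5 days in charcoal-stripped serum.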

[12] = TOX21_PR_LUC_Followup_Antagonist_viability: Viability Assessment in the Tox21 HEK293 Progesterone Receptor (PR) Antagonism Luciferase Follow-Up Assay (AID 2283940)
Procedure, shortened: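 Viability counter-readout: cellular ATP measured by luciferase luminescence after 16 h compound exposure at 37C of HEK293-PR-A-luc cells, which had been cultured in charcoal-stripped serum and seeded 5 h beforehand.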

[13] = TOX21_PR_LUC_Followup_Agonist_viability: Viability Assessment in the Tox21 HEK293 Progesterone Receptor (PR) Agonism Luciferase Follow-Up Assay (AID 2283941);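 further: loss of signal means cytotoxicity so actives lower viability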
Procedure, shortened: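 Cytotoxicity counter-readout in the PR-A luciferase reporter line HEK293, with 16 h compound exposure at 37C after cells were cultured in charcoal-stripped serum. Cellular ATP quantified by CellTiter-Glo luminescence.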

Measured: AC50

Sequence of Cellular tumor antigen p53 (Homo sapiens) (P04637 whole entry, looked up): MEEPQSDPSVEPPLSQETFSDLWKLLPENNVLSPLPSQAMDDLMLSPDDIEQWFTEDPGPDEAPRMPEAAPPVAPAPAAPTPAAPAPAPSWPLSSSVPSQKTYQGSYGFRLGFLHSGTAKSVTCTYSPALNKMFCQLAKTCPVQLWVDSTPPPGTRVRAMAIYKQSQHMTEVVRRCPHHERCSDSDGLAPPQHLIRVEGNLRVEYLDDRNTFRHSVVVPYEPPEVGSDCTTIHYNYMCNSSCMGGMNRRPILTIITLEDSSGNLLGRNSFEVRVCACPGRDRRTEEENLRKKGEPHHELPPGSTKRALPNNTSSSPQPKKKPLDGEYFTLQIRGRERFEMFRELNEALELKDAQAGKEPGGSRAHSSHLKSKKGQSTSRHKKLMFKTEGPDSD
Sequence of PGR (gene 5241) (P06401 whole entry, looked up): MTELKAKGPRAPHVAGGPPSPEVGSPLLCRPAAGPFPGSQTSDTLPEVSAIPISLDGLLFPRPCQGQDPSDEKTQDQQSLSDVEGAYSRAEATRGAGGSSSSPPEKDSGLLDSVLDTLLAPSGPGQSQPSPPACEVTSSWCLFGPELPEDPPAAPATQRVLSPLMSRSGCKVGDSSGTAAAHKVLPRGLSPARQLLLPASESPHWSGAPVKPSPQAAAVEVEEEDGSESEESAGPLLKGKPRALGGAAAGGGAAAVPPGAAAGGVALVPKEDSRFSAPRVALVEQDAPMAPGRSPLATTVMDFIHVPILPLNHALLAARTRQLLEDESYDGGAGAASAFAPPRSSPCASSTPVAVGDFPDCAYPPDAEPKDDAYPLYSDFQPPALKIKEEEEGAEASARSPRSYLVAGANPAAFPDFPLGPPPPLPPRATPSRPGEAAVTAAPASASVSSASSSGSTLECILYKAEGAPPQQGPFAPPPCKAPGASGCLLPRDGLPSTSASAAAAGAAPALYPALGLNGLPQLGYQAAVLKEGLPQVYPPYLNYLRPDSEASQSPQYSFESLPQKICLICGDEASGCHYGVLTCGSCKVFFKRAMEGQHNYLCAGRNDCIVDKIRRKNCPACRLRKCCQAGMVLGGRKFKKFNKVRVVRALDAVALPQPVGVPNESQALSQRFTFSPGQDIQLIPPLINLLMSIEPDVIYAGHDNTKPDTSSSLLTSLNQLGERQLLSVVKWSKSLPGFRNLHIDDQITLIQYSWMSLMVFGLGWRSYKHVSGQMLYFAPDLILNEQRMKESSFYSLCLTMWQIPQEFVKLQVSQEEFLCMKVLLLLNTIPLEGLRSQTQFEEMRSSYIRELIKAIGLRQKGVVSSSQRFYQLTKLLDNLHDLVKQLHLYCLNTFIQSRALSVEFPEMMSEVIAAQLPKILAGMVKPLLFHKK

Cc1cc(C(=O)NCCc2ccc(S(=O)(=O)NC(=O)NN3CCCCCC3)cc2)no1
inactive: [1] | [2] | [3] | [4]

O=P(O)(O)C(O)(Cn1ccnc1)P(=O)(O)O
inactive: [1] | [2] | [5] | [6] | [4]

CCCCCCN
inactive: [1] | [2] | [5] | [6]

Nc1ccccn1
inactive: [1] | [2] | [5] | [6] | [4]

CC1(N)CCC(C(C)(C)N)CC1 (stereo not drawn)
inactive: [1] | [2] | [5] | [6]

C[C@@H]1CC[C@H]2C(C)(C)[C@H]3C[C@@]12CC[C@@]3(C)O
inactive: [1] | [2] | [3] | [6] | [4]

C=CCCCCCCC=C
inactive: [1] | [2] | [3] | [6] | [4]

CCCc1ncc(C[n+]2ccccc2C)c(N)n1
inactive: [1] | [2] | [3] | [6] | [4]

CCCCCCCCCC(=O)N(C)C
inactive: [1] | [2] | [5] | [6]

OC[C@@H](O)C(O)[C@@H](O)CO (stereo partly drawn)
inactive: [1] | [2] | [5] | [6]

NC(=S)NC(N)=S
inactive: [1] | [2] | [3] | [6] | [4]

C[C@@H]1C\C=C/C=C/C=C/C=C/[C@H](O[C@@H]2O[C@H](C)[C@@H](O)[C@H](N)[C@@H]2O)C[C@@H]2O[C@](O)(C[C@@H](O)C[C@@H]3O[C@@H]3/C=C\C(=O)O1)C[C@H](O)[C@H]2C(=O)O
inactive: [1] | [2] | [5]

Cc1c(Cn2ccnc2)c2ccccc2n1CCC(=O)O
inactive: [1] | [2] | [5] | [6] | [4]

CC(=O)OCC(=O)[C@@]1(O)CC[C@H]2[C@@H]3CCC4=CC(=O)C=C[C@]4(C)[C@@]3(F)[C@@H](O)C[C@@]21C
active: [7] 16.9 µM | [11] 0.123 µM
not listed: [5]
inactive: all other assays above

CCCCCCCCN
inactive: [1] | [2] | [5]
